From paper PMC4336329 (PLoS ONE, 2015)
The whole screen tested about 310,000 compounds, of which about 14,000 (4.5%) showed an effect of 50% or more. Effects have a minus sign here. The list comes from a sample in which strong results are over-represented; it also holds similar structures and randomly drawn compounds.

molecular target: human ether-à-go-go-related gene (hERG) potassium channel (human, UniProt Q12809); assay: primary screen, population patch clamp on CHO cells stably expressing hERG; higher = less effect of the substance
Sequence (Q12809 whole entry, looked up): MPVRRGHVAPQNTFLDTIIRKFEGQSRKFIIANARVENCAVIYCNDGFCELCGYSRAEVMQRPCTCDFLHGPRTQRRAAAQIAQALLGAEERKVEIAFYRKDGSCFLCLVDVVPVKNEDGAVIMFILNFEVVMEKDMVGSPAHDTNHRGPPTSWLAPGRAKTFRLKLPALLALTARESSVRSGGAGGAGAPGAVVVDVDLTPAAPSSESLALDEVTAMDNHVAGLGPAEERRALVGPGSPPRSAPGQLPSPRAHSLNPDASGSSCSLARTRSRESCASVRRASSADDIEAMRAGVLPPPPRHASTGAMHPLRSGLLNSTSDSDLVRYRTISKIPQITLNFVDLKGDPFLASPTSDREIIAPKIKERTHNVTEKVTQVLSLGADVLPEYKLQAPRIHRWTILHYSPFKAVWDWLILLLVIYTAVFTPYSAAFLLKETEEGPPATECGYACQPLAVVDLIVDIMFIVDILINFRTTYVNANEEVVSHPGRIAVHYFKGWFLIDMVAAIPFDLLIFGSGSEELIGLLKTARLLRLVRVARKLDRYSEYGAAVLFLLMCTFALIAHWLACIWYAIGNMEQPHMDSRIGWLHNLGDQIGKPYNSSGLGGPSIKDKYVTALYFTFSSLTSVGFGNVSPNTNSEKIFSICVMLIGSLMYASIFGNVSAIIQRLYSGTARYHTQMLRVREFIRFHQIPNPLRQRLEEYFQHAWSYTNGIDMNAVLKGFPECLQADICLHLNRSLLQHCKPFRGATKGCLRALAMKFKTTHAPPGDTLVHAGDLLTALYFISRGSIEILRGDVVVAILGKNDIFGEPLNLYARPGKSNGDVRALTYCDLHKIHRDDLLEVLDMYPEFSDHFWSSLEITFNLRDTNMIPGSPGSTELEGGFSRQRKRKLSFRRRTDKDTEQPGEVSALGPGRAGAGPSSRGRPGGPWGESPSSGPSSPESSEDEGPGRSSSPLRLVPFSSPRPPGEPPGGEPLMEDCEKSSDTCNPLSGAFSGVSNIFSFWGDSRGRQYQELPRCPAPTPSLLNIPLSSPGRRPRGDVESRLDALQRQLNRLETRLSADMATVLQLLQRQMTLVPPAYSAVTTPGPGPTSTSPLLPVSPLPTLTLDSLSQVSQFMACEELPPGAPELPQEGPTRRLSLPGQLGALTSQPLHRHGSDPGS
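Also: peak tail current of the secondary pulse compared with the same well before compound.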

| Compound | hERG current change (%, negative = inhibition) at 10uM [%] |
| --- | --- |
| O=C(CCC(=O)N1CCN(c2cccc(Cl)c2)CC1)N1CCN(c2ccccc2)CC1 | -55.6 |
| COc1ccc(C(=O)NCCc2c[nH]c3ccccc23)cc1S(=O)(=O)N1CCCCC1C (centres unmarked) | -12 |
| CCOC(=O)c1ccccc1NC(=O)COc1cc(=O)n(CC)c2ccccc12 | 5.47 |
| CCc1nc(CN2CCN(Cc3ccc(F)c(F)c3)C(CCO)C2)c(C)[nH]1 (centres unmarked) | 14.2 |
| O=C(CCc1nnc2ccc(NCc3ccco3)nn12)Nc1ccc(F)cc1 | -9.82 |
| COc1cccc(C(=O)N2CCC3(CC2)OCCO3)c1 | 20.3 |
| CN(C)CCNC(=O)c1ccccc1-c1ccccc1 | -1.88 |
| COc1cc(C(=O)NNC(=O)c2cc(S(=O)(=O)N(C)C)ccc2N2CCCC2)cc(OC)c1OC | 15.1 |
| CCOC(=O)c1c(NC(=O)c2nn(CC)cc2Br)sc2c1CCCCC2 | 8.6 |
| c1ccc(SCCN2CCc3ccccc3C2)cc1 | -19.3 |
| O=C(COc1cc2oc(=O)c3c(c2cc1Cl)CCC3)Nc1cccnc1 | 6.03 |
| CCC(CC)C(=O)Nc1cc(C)cc(C)c1 | 0.735 |
| Cc1nn(CCCC(=O)N2CCN(c3ccc(F)cc3)CC2)c(C)c1[N+](=O)[O-] | -62.1 |
| CCN1CCN(C(C)C(=O)Nc2c(C)n(C)n(-c3ccccc3)c2=O)CC1.O=C(O)C(=O)O (centres unmarked) | 18.6 |
| CCN1CCN(Cc2nc3ccc([N+](=O)[O-])cc3c(=O)n2-c2ccc(OC)cc2OC)CC1 | -52 |
| O=C(Nc1cc(Cl)ccc1-n1cncn1)c1ccc(F)c(S(=O)(=O)N2CCOCC2)c1 | -44.6 |
| O=C(NNc1ncccc1-n1cccc1)c1ccc(Cl)cc1 | -15.4 |
| COc1ccc(CCC(C)NCc2ccccc2OC)cc1 (centres unmarked) | -40.4 |
| CC1CCN(c2nc(-c3cccnc3)nc3scc(-c4ccccc4)c23)CC1 | 15.4 |
| COc1cc(C(=O)OC(C)CN2CCCC2)cc(OC)c1OC.Cl (centres unmarked) | -12.2 |
| Cc1ccc(CNC(=O)c2ccccc2N)cc1 | 5.16 |
| CC(=O)N1CCN(Cc2nc3cc(NC(=O)c4ccccc4)ccc3n2C)CC1 | 15.8 |
| CCOc1ccc(CN(C(=O)/C=C/c2ccco2)C2CCS(=O)(=O)C2)cc1 (centres unmarked) | -31.6 |
| O=C(NC1CCCN(Cc2ccc(Cl)cc2)C1)c1ccoc1 (centres unmarked) | -50.1 |

| Compound | hERG current change (%, negative = inhibition) at 10uM [%] |
| --- | --- |
| COc1ccccc1CN(C)S(=O)(=O)c1cccs1 | 4.72 |
| C/C(=N/NC(=O)CN1CCN(S(=O)(=O)c2ccc(Br)cc2)CC1)c1ccco1 | -68.9 |
| COc1ccc(CCNC(=O)CCCn2c(SCC#N)nc3ccccc3c2=O)cc1OC | -12.7 |
| COc1ccc(-c2nn(-c3ccccc3)cc2N)cc1 | -3.82 |
| CCCCCOC(=O)c1c(N)n(CCOC)c2nc3ccccc3nc12 | -70.2 |
| Cc1ccc(S(=O)(=O)N2C(=O)CCC2C(=O)Nc2ccc3c(c2)OCCO3)cc1 (centres unmarked) | 10.6 |
| Cc1cc(C)cc(C(=O)N(C)C2CCCN(Cc3ccccc3F)C2)c1 (centres unmarked) | -13 |
| CC1(C)[C@H]2CC=C(CN3CCC(N4CCC(C(=O)N5CCCC5)CC4)CC3)[C@@H]1C2 | -25.1 |
| Cc1nn(CC(=O)NC2(C#N)CCCCC2)c(C)c1[N+](=O)[O-] | 3.09 |
| CN(C)CCCC1Sc2ccccc2Sc2ccccc21.O=C(O)C(=O)O (centres unmarked) | -56.1 |
| Cn1nc(C(=O)N2CCN(c3ccc([N+](=O)[O-])cc3)CC2)c2c1-c1ccccc1S(=O)(=O)C2 | -31.4 |
| CCOC(=O)c1ccc(NC(=S)NNC(=O)C2(C)CC2(Cl)Cl)cc1 (centres unmarked) | 28.4 |
| O=C(O)CC1Sc2nnc(COc3ccc(Cl)cc3)n2N=C1c1ccccc1 (centres unmarked) | 21.2 |
| O=C(O)CCn1c(=S)n(CCC(=O)O)c2ccccc21 | -1.59 |
| COc1ccccc1CNC(=O)CCS(=O)(=O)c1ccc2c(c1)CC(C)N2C(=O)C1CC1 (centres unmarked) | 15 |
| Cc1oc(-c2ccccc2F)nc1CSCC(=O)NC1CC1 | 3.12 |
| COc1ccc(OC)c(Nc2c3c(nc4ccccc24)CCC3)c1 | -67.8 |
| Cc1ccc(/C=N/N2CCN(Cc3ccccc3)CC2)s1 | -15.7 |
| Cn1c(SCC(=O)NCc2ccc3c(c2)OCO3)nnc1-c1cccs1 | -17.1 |
| CC1CCCC(NC(=O)CCC(=O)c2ccc(F)cc2)C1C (centres unmarked) | 8.27 |
| O=C(/C=C/c1ccco1)N/C(=C\c1ccccc1)C(=O)NCCc1nc2ccccc2[nH]1 | -46.3 |
| Cc1cccc(-n2cc(-c3ccc([N+](=O)[O-])cc3)[nH]c2=S)c1 | -2.96 |
| COc1ccc(C(=O)NC2CC2)cc1OC1CCN(Cc2cc(C)cc(C)c2)CC1 | -70.2 |
